# Test results published in PubChem BioAssay (NCATS).
# Inconclusive results are not listed. A call without a number means that no potency is given here. The source made the active and inactive calls. Calls come from the whole dose curve; as a rule, active = well fitted inhibition curve with a large enough effect; inconclusive = small, poorly fitted or top-dose-only effect; inactive = no such curve, though single readings can be large or run the other way.
# Legend:
# [1] = system: Zika virus NS2B-NS3 protease (unlinked complex); assay: Primary screen GU Rhodamine qHTS for Zika virus inhibitors: Unlinked NS2B-NS3 protease assay (AID 1347159); note: nearly all actives have a fitted effect of over 60% in size
# In short: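 Noncovalent NS2B hydrophilic domain–NS3 protease domain complex (25 nM) preincubated 15 min at room temperature with compounds (up to 114 microM) in 10 mM Tris-HCl pH 8.0, 0.01% Tween 20; 1.5 microM Rhodamine110 substrate added, fluorescence change over 15 min fitted to Hill equation.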
# [2] = system: Zika virus NS2B-NS3 protease (linked construct); assay: Primary screen NINDS Rhodamine qHTS for Zika virus inhibitors (AID 1347160); note: nearly all actives have a fitted effect of over 55% in size
# In short: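 Purified linked NS2B-NS3 protease (NS2B hydrophilic domain joined to NS3 protease by flexible linker), 25 nM in 10 mM Tris-HCl pH 8.0, 0.01% Tween 20. Compounds titrated, 15 min preincubation at room temperature; 1.5 microM Rhodamine110 substrate, FITC fluorescence change over 15 min.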
SMILES,Potency [1],Potency [2]
CN1CCC(c2cn(C)c3ccc(OS(=O)(=O)c4c(F)cccc4F)cc23)CC1,inactive,inactive
CCCCNc1ncc2c(-c3ccc(S(=O)(=O)N4CCOCC4)cc3)nn(C3CCC(O)CC3)c2n1 (stereo unspecified),inactive,inactive
COc1ccccc1C(=O)Nc1cc2c(cc1N1CCCC1)n(C)c(=O)n2C,inactive,inactive
c1cc(NC2CCNCC2)nc(-c2cnc3ccccn23)c1,inactive,inactive
O=C(Nc1ccccc1)N1CCC(Cc2cnc3ccccc3c2)CC1,inactive,inactive
COC1CC(O[C@H]2CC[C@]3(C)C4CC[C@@]5(C)C(=O)[C@]4(CC[C@@H]3C2)CC[C@@H]5C2=CC(=O)OC2)OC(C)C1OC1OC(COC2OC(CO)C(O)C(O)C2O)C(O)C(O)C1O (stereo partly specified),inactive,inactive
CC(C)S(=O)(=O)NC[C@@H]1CC(c2ccc(N3CCCC3)c(F)c2)=NO1,inactive,inactive
CC(C)=C1C[C@@]2(C)C(=CC1=O)CC[C@@H](OC(=O)/C(C)=C/CO)[C@@H]2C,inactive,inactive
CC1=C2C[C@@]3(C)C(CCC[C@@H]3C)C(O)C2OC1=O (stereo partly specified),inactive,inactive
C=C(C)C(=O)OC1CC2(C)OC(=CC2=O)C(=C)CC2OC(=O)C(=C)C12 (stereo unspecified),inactive,inactive
COC1CCN(c2cccc(-c3cc(NC(C)=O)nc(-n4nc(C)cc4C)n3)n2)CC1,inactive,inactive
CCc1c[nH]c2ncnc(N3CC[C@](N)(CNC(=O)c4ccc(F)cc4F)C3)c12,inactive,inactive
CC1(C)OC[C@H](NC(=O)Nc2ccc(Br)cc2Br)[C@H](c2ccccc2)O1,inactive,inactive
